Source: PubChem BioAssay (National Center for Advancing Translational Sciences (NCATS))
Only some compounds are listed: those with a hit (about 20% of all), similar ones and a draw of the others.
Pf growth 48h – inhibits P. falciparum growth in the first generation, 48 h; P. falciparum luciferase growth in erythrocytes, 48 h; Potency, µM (titrated, usually from 28.7 µM), for inactives: top-dose activity change, negative = inhibition, hits mostly inhibitors; 310,000 tested, 5.9% active; AID 504832; note: potency is the fitted concentration of half-maximal effect; % is set by controls: 0 for no effect and ±100 for the full control effect
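Parasite viability was followed by luminescence of a genomically integrated firefly luciferase. Cultures held 0.1% parasitemia at 2% hematocrit (final), incubated under 5% CO2 at 37 C.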
CHX counter – counter-screen for Shiga toxin inhibitors: cycloheximide protein synthesis inhibition; max response, %; AID 2314; cell reporter, cycloheximide protein synthesis inhibition counterscreen; 300,000 tested, 12% active; in the data active = max response mostly above about 13%, no sharp cut-off; inactive = mostly below about 14%; note: read at 38.3 µM for the half of the compounds with a filed dose; 0% is about no effect
Shiga toxin inh – Shiga toxin inhibition. Vero cells, Shiga toxin protein synthesis inhibition reporter. inhibition, % at 38.7 µM. 290,000 tested, 9.2% active. AID 2315; in the data active = inhibition mostly above about 28%, no sharp cut-off; inactive = mostly below about 43%; note: 0% is about no effect
HCMV antiviral – human cytomegalovirus inhibition; HFF cells, HCMV-luciferase reporter, 72 h; active compounds read low; activity change, negative = inhibition, % at 57.5 µM; 410,000 tested, 4.5% active; in the data active = activity change below about -60%; inconclusive = no clear call, values can overlap the other calls; inactive = above about -39%; note: % is set by controls: 0 for no effect and ±100 for the full control effect
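Steps: HFFs plated, 16 h 37C; compounds added; HCMV-luciferase added to MOI 1 PFU/cell; 72 h 37C; OneGlo reagent, 5 min room temperature; luminescence read, normalized to controls.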
Pf growth 96h – P. falciparum growth inhibition at 96 hour, primary screen for plastid delayed-death inhibitors; Potency, µM (series often up to 28.7 µM), for the others: at the highest dose activity change, negative = inhibition, actives largely listed as inhibitors; AID 504834; P. falciparum luciferase reporter growth, 96 h; 320,000 tested, 6.9% active; note: potency is the fitted concentration of half-maximal effect; % is set by controls: 0 for no effect and ±100 for the full control effect
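P. falciparum expressing integrated firefly luciferase grown in erythrocytes (2% hematocrit, 0.05% parasitemia final) with compounds for 96 hours at 37 C, 5% CO2. Growth inhibition read as loss of luminescence after adding luciferase detection reagent.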
* hit, by the source's call. Unless noted, calls come from the whole dose curve; as a rule, active = well fitted inhibition curve with a large enough effect; inconclusive = small, poorly fitted or top-dose-only effect, or another doubt; inactive = no such curve, though single readings can be large or run the other way.

Screening Cc1cc(N2CCCCC2)n2nc(C)c(-c3ccccc3)c2n1 returned Pf growth 48h inconclusive, CHX counter 6, Shiga toxin inh 49, HCMV antiviral -15 and Pf growth 96h inconclusive.
For O=C(c1ccccc1)N1c2ncnn2C2(CCCCC2)[C@@H]2CCCC[C@@H]21 the results were HCMV antiviral -8.
`Oc1cccc(/C=N/Nc2ccc(Cl)nn2)c1` gave CHX counter 42*, Shiga toxin inh 68*, HCMV antiviral 141 and Pf growth 96h 11%.
For O=C(Nc1ccc(Oc2ccccc2)cc1)c1ccc(F)c(S(=O)(=O)N2CCN(c3cccc(Cl)c3)CC2)c1 the results were HCMV antiviral -70*.
COc1cc(NC(=O)c2cc3c(=O)oc4ccc(C)cc4c3s2)cc(OC)c1OC was read as HCMV antiviral -7.
Screening Fc1ccccc1NC(=S)Nc1ccc(Br)cc1 returned Pf growth 48h 31%, CHX counter 17*, Shiga toxin inh 18*, HCMV antiviral inconclusive and Pf growth 96h 67%.
COc1ccc(CCN2C(=O)N(c3cccc(C)c3)C(=O)C2CC(=O)Nc2ccccc2)cc1OC (stereo unspecified) was read as HCMV antiviral 5.
Screening O=C(CSc1ncnc2ccccc12)c1ccco1 returned Pf growth 48h 97%, CHX counter 25*, Shiga toxin inh 57 and Pf growth 96h 5%.
c1ccc(CN=C2NN=C(c3ccccc3)CS2)cc1 was read as Pf growth 48h inconclusive, CHX counter 55*, Shiga toxin inh 62, HCMV antiviral -30 and Pf growth 96h 167%.
`Cc1ccc(C)c(OCc2cc(C(=O)N3CCC(N4CCCC(O)C4)CC3)no2)c1` (stereo unspecified) gave Pf growth 48h -24%, CHX counter 0, Shiga toxin inh 6, HCMV antiviral -5 and Pf growth 96h -10%.
For COc1ccc(Br)cc1C(=O)Nc1ccc(O)cc1 the results were Pf growth 48h 22%, CHX counter 17*, Shiga toxin inh 41* and HCMV antiviral -6.
For COc1ccc(-c2onc(C)c2-c2ccc(C(=O)OC(C)C)o2)c(O)c1 the results were Pf growth 48h 1.3µM*, CHX counter -6, Shiga toxin inh -18, HCMV antiviral -8 and Pf growth 96h -9%.
For CCn1c(SCC(=O)NC(=O)Nc2ccc3c(c2)OCCO3)nnc1-c1cccs1 the results were CHX counter 18*, Shiga toxin inh 46, HCMV antiviral 52 and Pf growth 96h -23%.
Screening COc1cc2nc(N(C)CCCNC(=O)C3CCCO3)nc(N)c2cc1OC (stereo unspecified) returned CHX counter -1 and Shiga toxin inh 32.
COc1ccc(C(=O)NC2CCN(Cc3c(F)cccc3Cl)CC2)cc1OC was read as Pf growth 48h -17%, CHX counter -1, Shiga toxin inh -8, HCMV antiviral 13 and Pf growth 96h -26%.
CCOc1ccc(-n2nc(CO)c(C(=O)NCC(c3ccccc3)c3ccccc3)n2)cc1 was read as HCMV antiviral 23.
For CN(C(=O)CSc1cn(CC(=O)N2CCCCCC2)c2ccccc12)c1ccccc1 the results were HCMV antiviral 105.
`C=C(C)CSc1nc2ccccc2[nH]1` gave Pf growth 48h 39%, CHX counter 29*, Shiga toxin inh 59*, HCMV antiviral -10 and Pf growth 96h 7%.
Screening COc1ccccc1C(=O)Nc1ccc(S(=O)(=O)N2CCN(C)CC2)cc1 returned HCMV antiviral 97.
For CC(=O)c1c(C)[nH]c(C(=O)OCC(=O)NCc2ccc(Cl)cc2)c1C the results were Pf growth 48h inconclusive, HCMV antiviral -37 and Pf growth 96h inconclusive.
Screening CCc1nnnn1-c1ccc([N+](=O)[O-])cc1C returned Pf growth 48h 10%, CHX counter -7, Shiga toxin inh -1, HCMV antiviral -36 and Pf growth 96h 64%.
`COc1cccc(CNS(=O)(=O)c2c(C)nc3sccn3c2=O)c1` gave Pf growth 48h 4%, CHX counter -3, Shiga toxin inh -1, HCMV antiviral 4 and Pf growth 96h 0.52µM*.
COc1ccc(CCN2C(=O)CN(C3CCCCCC3)C(=O)C2c2ccc(Cl)cc2)cc1OC (stereo unspecified) was read as HCMV antiviral -25.
`COc1cc2nc(N(C)C)nc(N)c2cc1OC` gave Pf growth 48h inconclusive, CHX counter 7, Shiga toxin inh 31, HCMV antiviral -94* and Pf growth 96h 8%.
`Cc1cccc(N(C)S(=O)(=O)c2ccc(-c3cnc(C4CC4)o3)cc2)c1` gave Pf growth 48h 0%, CHX counter -3, Shiga toxin inh -2, HCMV antiviral -98* and Pf growth 96h 15µM*.
Screening COc1ccc(C2c3[nH]c4ccccc4c3CCN2C(=O)CCC2CCCC2)cc1 (stereo unspecified) returned HCMV antiviral -82*.
Screening COc1ccc(N(C)S(=O)(=O)c2c(C)[nH]c(=O)[nH]c2=O)c(OC)c1 returned Pf growth 48h 0%, CHX counter -1, Shiga toxin inh 32, HCMV antiviral 31 and Pf growth 96h 6.6µM*.
C=CCc1c(C)c(C#N)c2nc3ccccc3n2c1N1CCCCC1 was read as Pf growth 48h inconclusive, CHX counter -2, Shiga toxin inh 6, HCMV antiviral 60 and Pf growth 96h 1.9µM*.
Cc1ccc(/C=N/NC(=O)C2CC(=O)N(c3ccccc3)C2)s1 (stereo unspecified) was read as Pf growth 48h 12%, CHX counter 8, Shiga toxin inh -2, HCMV antiviral inconclusive and Pf growth 96h 93%.
For Cc1cc(C)c(C)c(S(=O)(=O)ON2C(=O)c3ccccc3C2=O)c1C the results were Pf growth 48h 7%, CHX counter 16, Shiga toxin inh 16, HCMV antiviral -76* and Pf growth 96h 82%.
O=C1NC(=Nc2ccc(F)cc2)SC1Cc1ccc(F)cc1 (stereo unspecified) was read as Pf growth 48h 9.3µM*, CHX counter 2, Shiga toxin inh 12, HCMV antiviral -31 and Pf growth 96h 8.3µM*.
`COc1ccc(N2CC(NC(=O)c3ccc(S(=O)(=O)N4CCCCC4)cc3)CC2=O)cc1OC` (stereo unspecified) gave HCMV antiviral 5.
Screening O=C(CCCN1C(=O)C(c2ccccc2)Oc2cccnc21)NCCc1ccc(Cl)cc1 (stereo unspecified) returned Pf growth 48h inconclusive, CHX counter 1, Shiga toxin inh 6, HCMV antiviral -29 and Pf growth 96h 9.3µM*.
Screening COc1ccc(/C=C/C(=O)c2ccc[nH]2)cc1OC returned CHX counter 30*, Shiga toxin inh 51, HCMV antiviral -29 and Pf growth 96h 18%.
Screening CC(CCc1ccccc1)NC(=O)CNC(=O)COc1ccccc1 (stereo unspecified) returned Pf growth 48h 4%, CHX counter -4, Shiga toxin inh -10, HCMV antiviral -19 and Pf growth 96h 2%.
